Measured values published in PubChem BioAssay (EPA / NIEHS).
Activity calls are given as the source filed them. How the source made its calls: active means hit-call score of the fitted dose curve at least 0.9, where 1 is the maximum; inactive means score below 0.9.

Assays:
[1] = ATG_GLI_CIS: Attagene CIS-FACTORIAL HepG2 Assay for human Zinc Finger Protein GLI1 (AID 2282945); conditions: HepG2, Attagene cis-factorial reporter mRNA, GLI element; actives raise or lower the signal
Procedure, shortened: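 HepG2 cells transiently transfected with cis-promoter multiplexed reporter units report endogenous transcription factor activity. After 24 h chemical exposure, reporter mRNA was quantified by RT-PCR, 6-FAM labelling, HpaI digestion and capillary electrophoresis, with bidirectional fitting against DMSO.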

[2] = ATG_ISRE_CIS: Attagene CIS-FACTORIAL HepG2 Assay for human Interferon Regulatory Factor 1 (IRF1) binding to an Interferon-Stimulated Response Element (ISRE) (AID 2282948); conditions: HepG2 ISRE cis-reporter (Attagene), mRNA transcription readout; actives raise or lower the signal
Procedure, shortened: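 Multiplexed mRNA reporter readout in human liver HepG2 cells: cis-element-driven reporters transfected, compound added for 24 h, transcripts amplified, fluorescently labelled and sized by capillary electrophoresis; curve fitting bidirectional against DMSO.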

[3] = ATG_M_32_CIS: Attagene CIS-FACTORIAL HepG2 Assay for M32 Transcription Factor (Internal Marker) (AID 2282949); conditions: HepG2 Attagene cis-factorial M32 reporter, mRNA; actives raise or lower the signal;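 further: background control marker of the multiplexed CIS panel rather than a real target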
Procedure, shortened: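 Transient MRTU transfection of HepG2; 24 h compound treatment; TriZol RNA, oligo(dT) RT, reporter PCR, 6-FAM primer extension, HpaI cut, CE. Gain/loss of signal vs DMSO.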

[4] = ATG_M_06_CIS: Attagene CIS-FACTORIAL HepG2 Assay for M06 Transcription Factor (Internal Marker) (AID 2282950); conditions: HepG2 Attagene CIS-FACTORIAL M06 internal marker reporter; actives raise or lower the signal
Procedure, shortened: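 HepG2 cells transiently transfected with cis-regulated multiple reporter transcription units were exposed to chemical for 24 h; reporter mRNA was quantified by RT-PCR, 6-FAM primer labelling, HpaI digestion and capillary electrophoresis, fitted bidirectionally against DMSO.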

[5] = molecular target: Hypoxia-inducible factor 1-alpha (Homo sapiens) (UniProt Q16665); assay: ATG_HIF1a_CIS: Attagene CIS-FACTORIAL HepG2 Assay for human Hypoxia Inducible Factor 1 (HIF1A) (AID 2282951); conditions: HepG2 Attagene cis-factorial HIF1a reporter transcription; actives raise or lower the signal
Sequence of Hypoxia-inducible factor 1-alpha (Homo sapiens) (Q16665 whole entry, looked up): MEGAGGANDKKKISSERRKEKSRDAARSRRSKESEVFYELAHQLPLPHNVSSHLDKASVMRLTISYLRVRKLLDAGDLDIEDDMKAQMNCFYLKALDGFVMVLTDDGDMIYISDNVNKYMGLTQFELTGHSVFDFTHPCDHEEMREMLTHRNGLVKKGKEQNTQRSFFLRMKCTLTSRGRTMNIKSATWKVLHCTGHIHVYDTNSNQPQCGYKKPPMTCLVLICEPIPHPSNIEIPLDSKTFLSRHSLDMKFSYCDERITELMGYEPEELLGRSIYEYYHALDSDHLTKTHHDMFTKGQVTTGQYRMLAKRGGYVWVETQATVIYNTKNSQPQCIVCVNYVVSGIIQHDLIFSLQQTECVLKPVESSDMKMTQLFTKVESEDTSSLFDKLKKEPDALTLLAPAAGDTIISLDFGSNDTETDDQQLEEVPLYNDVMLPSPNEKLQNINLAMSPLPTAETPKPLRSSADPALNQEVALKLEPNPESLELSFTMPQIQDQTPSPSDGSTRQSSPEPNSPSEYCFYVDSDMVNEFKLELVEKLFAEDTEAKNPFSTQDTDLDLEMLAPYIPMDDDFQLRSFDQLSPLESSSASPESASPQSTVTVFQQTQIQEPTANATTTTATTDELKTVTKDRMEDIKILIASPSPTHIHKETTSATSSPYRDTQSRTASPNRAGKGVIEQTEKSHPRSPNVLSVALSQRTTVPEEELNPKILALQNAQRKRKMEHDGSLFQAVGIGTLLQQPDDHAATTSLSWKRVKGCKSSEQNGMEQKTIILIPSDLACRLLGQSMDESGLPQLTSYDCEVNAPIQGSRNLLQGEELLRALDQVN
Procedure, shortened: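 Cis-element reporter constructs were transiently transfected into HepG2 cells, which were treated for 24 h; reporter RNA was reverse-transcribed, amplified, labelled and resolved by capillary electrophoresis.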

[6] = molecular target: Hepatocyte nuclear factor 6 (Homo sapiens) (UniProt Q9UBC0); assay: ATG_HNF6_CIS: Attagene CIS-FACTORIAL HepG2 Assay for human Hepatocyte Nuclear Factor 6 (HNF6) (AID 2282952); conditions: HepG2 Attagene cis-factorial HNF6 reporter transcription; actives raise or lower the signal
Sequence of Hepatocyte nuclear factor 6 (Homo sapiens) (Q9UBC0 whole entry, looked up, the tested form may be a part): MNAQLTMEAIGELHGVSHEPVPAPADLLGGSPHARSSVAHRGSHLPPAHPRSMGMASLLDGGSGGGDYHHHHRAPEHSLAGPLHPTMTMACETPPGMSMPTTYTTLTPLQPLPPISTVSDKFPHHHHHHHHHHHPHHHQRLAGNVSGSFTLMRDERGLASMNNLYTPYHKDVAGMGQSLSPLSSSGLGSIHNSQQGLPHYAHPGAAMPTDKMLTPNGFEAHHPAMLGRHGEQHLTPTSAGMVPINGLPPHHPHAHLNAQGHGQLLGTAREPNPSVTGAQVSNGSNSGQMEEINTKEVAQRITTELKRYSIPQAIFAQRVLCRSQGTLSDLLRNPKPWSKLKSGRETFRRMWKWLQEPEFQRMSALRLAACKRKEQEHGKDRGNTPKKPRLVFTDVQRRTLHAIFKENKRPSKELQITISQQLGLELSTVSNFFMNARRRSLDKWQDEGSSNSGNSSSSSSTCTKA
Procedure, shortened: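 Twenty-four-hour chemical treatment of reporter-transfected HepG2 cells precedes RNA isolation, DNase-treated reverse transcription and PCR of reporter sequences. Labelled fragments are sized by capillary electrophoresis and fitted bidirectionally versus DMSO.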

[7] = molecular target: Heat shock factor protein 1 (Homo sapiens) (UniProt Q00613); assay: ATG_HSE_CIS: Attagene CIS-FACTORIAL HepG2 Assay for human Heat Shock Transcription Factor 1 (HSE) (AID 2282953); conditions: HepG2 HSE cis-reporter, Attagene RNA transcription; actives raise or lower the signal
Sequence of Heat shock factor protein 1 (Homo sapiens) (Q00613 whole entry, looked up): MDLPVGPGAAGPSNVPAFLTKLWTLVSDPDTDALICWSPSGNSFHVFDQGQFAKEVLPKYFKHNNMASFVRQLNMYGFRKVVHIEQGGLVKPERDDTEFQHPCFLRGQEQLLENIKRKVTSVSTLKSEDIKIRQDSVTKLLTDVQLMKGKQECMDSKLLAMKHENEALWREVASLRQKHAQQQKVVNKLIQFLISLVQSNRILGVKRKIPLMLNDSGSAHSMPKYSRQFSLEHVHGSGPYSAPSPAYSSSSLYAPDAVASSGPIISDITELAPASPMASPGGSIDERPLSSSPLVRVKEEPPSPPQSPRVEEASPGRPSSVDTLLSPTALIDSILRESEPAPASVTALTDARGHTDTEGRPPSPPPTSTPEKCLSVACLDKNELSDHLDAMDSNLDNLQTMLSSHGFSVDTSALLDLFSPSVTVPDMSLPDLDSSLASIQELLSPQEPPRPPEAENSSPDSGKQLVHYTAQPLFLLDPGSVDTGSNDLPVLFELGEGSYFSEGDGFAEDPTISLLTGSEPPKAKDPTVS
Procedure, shortened: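 HepG2 cells transiently transfected with multiple reporter transcription units under cis-regulatory promoter control, measuring endogenous transcription factor activity. After 24 h chemical exposure, reporter mRNA quantified by RT-PCR, fluorescent labelling, HpaI digestion and capillary electrophoresis; bidirectional fit versus DMSO.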

[8] = ATG_MRE_CIS: Attagene CIS-FACTORIAL HepG2 Assay for human Metal Responsive Element (MRE) (AID 2282954); conditions: HepG2 MRE cis-reporter transcription, Attagene multiplex; actives raise or lower the signal
Procedure, shortened: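 Readout: capillary electrophoresis of 6-FAM-labelled, HpaI-digested RT-PCR reporter products. System: HepG2 cells carrying transient multiplexed cis reporters, dosed 24 h. Analysis: bidirectional fit, DMSO baseline.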

[9] = ATG_PBREM_CIS: Attagene CIS-FACTORIAL HepG2 Assay for human Phenobarbital-responsive Enhancer Module (PBREM) (AID 2282955); conditions: HepG2 PBREM cis-reporter, Attagene multiplexed transcription; actives raise or lower the signal
Procedure, shortened: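 Multiplexed cis-reporter readout in human hepatoma HepG2 cells; PBREM-regulated transcript quantified after 24 h exposure by fluorescent RT-PCR fragment analysis. Signal changes up or down fitted relative to DMSO.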

[10] = molecular target: Paired box protein Pax-6 (Homo sapiens) (UniProt P26367); assay: ATG_Pax6_CIS: Attagene CIS-FACTORIAL HepG2 Assay for human Paired Box 6 (PAX6) (AID 2282956); conditions: HepG2 CIS-FACTORIAL PAX6 reporter transcription, RNA readout; actives raise or lower the signal
Sequence of Paired box protein Pax-6 (Homo sapiens) (P26367 whole entry, looked up): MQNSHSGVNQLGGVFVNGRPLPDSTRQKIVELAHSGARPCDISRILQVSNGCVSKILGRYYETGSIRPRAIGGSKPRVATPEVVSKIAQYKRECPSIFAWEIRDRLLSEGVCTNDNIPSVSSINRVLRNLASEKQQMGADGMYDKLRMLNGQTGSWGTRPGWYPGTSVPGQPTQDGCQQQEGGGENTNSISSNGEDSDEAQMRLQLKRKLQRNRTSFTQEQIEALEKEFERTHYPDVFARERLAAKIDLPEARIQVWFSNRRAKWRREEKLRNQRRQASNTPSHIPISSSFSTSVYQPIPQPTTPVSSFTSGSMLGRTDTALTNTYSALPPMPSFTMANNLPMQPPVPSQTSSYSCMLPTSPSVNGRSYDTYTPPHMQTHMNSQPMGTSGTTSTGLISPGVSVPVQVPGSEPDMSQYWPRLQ
Procedure, shortened: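 Fluorescent RT-PCR products separated by capillary electrophoresis report PAX6-linked promoter mRNA in HepG2 cells 24 h post-dose. Curves fitted bidirectionally, DMSO as negative control.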

[11] = ATG_PXRE_CIS: Attagene CIS-FACTORIAL HepG2 Assay for human Pregnane X Receptor Element (PXRE) (AID 2282957); conditions: HepG2 Attagene CIS-FACTORIAL PXRE reporter, mRNA; actives raise or lower the signal
Procedure, shortened: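 Bidirectional activity, baselined to DMSO, derived from reporter mRNA fluorescence (RT-PCR plus capillary electrophoresis) in HepG2 cells bearing cis-promoter reporter units, 24 h exposure.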

[12] = ATG_PPRE_CIS: Attagene CIS-FACTORIAL HepG2 Assay for human Peroxisome Proliferator-activated Response Element (PPRE) (AID 2282958); conditions: HepG2 PPRE cis-element reporter, Attagene transcription factor profiling; actives raise or lower the signal
Procedure, shortened: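 DMSO served as negative control and baseline for bidirectional curve fitting. Signal came from PPRE-regulated reporter mRNA in HepG2 cells, measured 24 h post-dosing by RT-PCR, 6-FAM primer extension and capillary electrophoresis.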

[13] = ATG_RORE_CIS: Attagene CIS-FACTORIAL HepG2 Assay for human RAR-related Orphan Receptor Element (RORE) (AID 2282959); conditions: HepG2 Attagene cis-factorial RORE reporter, mRNA; actives raise or lower the signal
Procedure, shortened: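 Transfect HepG2 with MRTUs; treat 24 h; extract RNA; RT with oligo(dT); PCR with reporter-specific primers; 6-FAM primer extension; HpaI digest 2 h at 37 C; capillary electrophoresis. Fit vs DMSO, bidirectional.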

[14] = ATG_Sox_CIS: Attagene CIS-FACTORIAL HepG2 Assay for human SRY-box transcription factor (SOX) (AID 2282960); conditions: HepG2 Attagene cis-factorial SOX reporter, mRNA; actives raise or lower the signal
Procedure, shortened: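 Fluorescence-labelled cDNA fragments from reporter transcripts, sized by CE, give the signal. Cells: HepG2, transiently transfected with cis-regulated reporter units. Exposure 24 h; DMSO negative control; bidirectional curve fitting.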

[15] = molecular target: Transcription factor Sp1 (Homo sapiens) (UniProt P08047); assay: ATG_Sp1_CIS: Attagene CIS-FACTORIAL HepG2 Assay for human Specificity Protein 1 (Sp1) (AID 2282961); conditions: HepG2 Sp1 cis-reporter transcription, actives raise or lower the signal
Sequence of Transcription factor Sp1 (Homo sapiens) (P08047 whole entry, looked up): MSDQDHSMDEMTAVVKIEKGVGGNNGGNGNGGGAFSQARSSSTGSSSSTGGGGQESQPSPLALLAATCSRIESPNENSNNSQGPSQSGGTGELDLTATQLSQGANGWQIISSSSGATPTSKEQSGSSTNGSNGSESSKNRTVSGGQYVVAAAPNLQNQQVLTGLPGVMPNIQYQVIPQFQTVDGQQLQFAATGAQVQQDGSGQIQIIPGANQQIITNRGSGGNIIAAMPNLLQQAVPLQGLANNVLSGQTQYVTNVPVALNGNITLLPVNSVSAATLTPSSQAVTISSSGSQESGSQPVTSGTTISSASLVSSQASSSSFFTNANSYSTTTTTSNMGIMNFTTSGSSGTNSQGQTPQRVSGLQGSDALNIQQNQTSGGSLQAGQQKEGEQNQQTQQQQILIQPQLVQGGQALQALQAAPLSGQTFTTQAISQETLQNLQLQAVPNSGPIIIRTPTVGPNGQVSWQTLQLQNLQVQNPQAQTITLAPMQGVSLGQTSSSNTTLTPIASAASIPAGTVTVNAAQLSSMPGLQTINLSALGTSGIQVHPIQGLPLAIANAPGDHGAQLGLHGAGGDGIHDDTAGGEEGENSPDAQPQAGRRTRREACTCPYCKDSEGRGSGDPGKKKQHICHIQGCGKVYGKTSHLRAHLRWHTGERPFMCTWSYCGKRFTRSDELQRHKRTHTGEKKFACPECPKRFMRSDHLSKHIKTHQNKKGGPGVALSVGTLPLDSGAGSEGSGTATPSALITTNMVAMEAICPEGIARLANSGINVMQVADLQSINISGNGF
Procedure, shortened: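 Chemicals are dosed onto HepG2 cells transfected with multiple cis-promoter reporter constructs, and after 24 h reporter RNA is reverse-transcribed, PCR-amplified and resolved by capillary electrophoresis for fluorescence quantitation; activity is scored up or down against DMSO.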

[16] = ATG_SREBP_CIS: Attagene CIS-FACTORIAL HepG2 Assay for human Sterol Regulatory Element Binding (SREBP) (AID 2282962); conditions: HepG2 Attagene cis-factorial SREBP reporter, mRNA; actives raise or lower the signal
Procedure, shortened: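 Endogenous factor activity is measured in HepG2 through multiplexed reporter units under cis-element control. Following a 24 h incubation, reporter transcripts are reverse-transcribed, PCR-amplified and sized by capillary electrophoresis; activity is fitted in both directions relative to DMSO.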

[17] = molecular target: Signal transducer and activator of transcription 3 (Homo sapiens) (UniProt P40763); assay: ATG_STAT3_CIS: Attagene CIS-FACTORIAL HepG2 Assay for human Signal Transducer and Activator of Transcription 3 (STAT3) (AID 2282963); conditions: HepG2, Attagene cis-factorial STAT3 reporter transcription; actives raise or lower the signal
Sequence of Signal transducer and activator of transcription 3 (Homo sapiens) (P40763 whole entry, looked up): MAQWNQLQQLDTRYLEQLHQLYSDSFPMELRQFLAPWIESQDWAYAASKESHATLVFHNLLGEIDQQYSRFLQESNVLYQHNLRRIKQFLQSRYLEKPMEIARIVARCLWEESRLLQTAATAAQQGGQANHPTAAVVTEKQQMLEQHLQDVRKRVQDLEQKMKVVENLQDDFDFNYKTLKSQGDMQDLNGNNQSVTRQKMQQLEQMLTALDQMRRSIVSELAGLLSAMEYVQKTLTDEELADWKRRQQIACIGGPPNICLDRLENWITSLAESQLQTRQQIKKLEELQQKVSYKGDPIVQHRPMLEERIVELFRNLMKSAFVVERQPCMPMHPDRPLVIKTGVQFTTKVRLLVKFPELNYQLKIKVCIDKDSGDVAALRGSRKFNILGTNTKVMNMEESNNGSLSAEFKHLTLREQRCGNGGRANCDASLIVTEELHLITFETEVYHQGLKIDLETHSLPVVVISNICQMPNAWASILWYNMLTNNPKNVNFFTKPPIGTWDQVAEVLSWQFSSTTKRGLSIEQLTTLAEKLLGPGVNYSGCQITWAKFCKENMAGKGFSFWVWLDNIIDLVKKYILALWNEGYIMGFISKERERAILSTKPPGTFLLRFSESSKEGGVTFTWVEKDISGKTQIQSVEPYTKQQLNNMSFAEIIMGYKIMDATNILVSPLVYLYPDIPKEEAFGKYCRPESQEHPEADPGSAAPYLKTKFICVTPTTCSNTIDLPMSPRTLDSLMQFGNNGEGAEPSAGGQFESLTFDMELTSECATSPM
Procedure, shortened: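 Uses human liver HepG2 transiently carrying cis-regulated reporter transcription units. Following 24 h dosing, reporter mRNA induction was detected by RT-PCR and capillary electrophoresis, analysed bidirectionally versus DMSO.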

[18] = ATG_TA_CIS: Attagene CIS-FACTORIAL HepG2 Assay for human TA Basal Promoter (AID 2282964); conditions: HepG2 Attagene CIS-factorial TA basal promoter reporter; actives raise or lower the signal
Procedure, shortened: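 HepG2 cells transiently transfected with multiplexed cis-promoter reporter units, dosed 24 h. Reporter mRNA measured by RT-PCR, 6-FAM labelling, HpaI digestion and capillary electrophoresis; bidirectional fit versus DMSO baseline, serving as background control.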

[19] = ATG_GRE_CIS: Attagene CIS-FACTORIAL HepG2 Assay for human Glucocorticoid Response Elements (GRE) (AID 2282947); conditions: HepG2 GRE cis-reporter, Attagene multiplex mRNA; actives raise or lower the signal
Procedure, shortened: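 HepG2, transient cis-reporter transfection, 24 h. Reporter mRNA: RT-PCR then CE, fluorescence. Fit both directions vs DMSO.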

Measured: AC50

CCCCN(CCCC)CCCCCCN(CCCC)CCCC
not listed: [19]
inactive: all other assays above

O=C(O)c1cc2ccccc2cc1O
active: [11] 54.4 µM | [12] 52 µM
not listed: [3] | [7] | [13] | [14] | [18]
inactive: all other assays above

CCCCCCCCCCO[C@@H]1O[C@H](CO)[C@@H](O)[C@H](O)[C@H]1O
not listed: [14] | [19]
inactive: all other assays above

CC/C=C\C#N
not listed: [3] | [6] | [13]
inactive: all other assays above

CCCCCCCCCC(=O)OCC
not listed: [13] | [19]
inactive: all other assays above

CCc1cccc(O)c1
active: [11] 28.1 µM
not listed: [18] | [19]
inactive: all other assays above

CCOc1ccc(NC(C)=O)cc1
not listed: [3] | [9] | [12]
inactive: all other assays above

CC(C)COC(=O)c1ccccc1O
active: [11] 44.8 µM
not listed: [3] | [5]
inactive: all other assays above

CC(C)(CO)CO
not listed: [3] | [9] | [10] | [12]
inactive: all other assays above

CC(=O)CCc1ccc(O)cc1
not listed: [3] | [4] | [5] | [6] | [9] | [18]
inactive: all other assays above

O=S(=O)(O)CCCN1CCOCC1
not listed: [3] | [7] | [9] | [10] | [13]
inactive: all other assays above

CCCc1ccc(N)cc1
not listed: [13] | [14] | [19]
inactive: all other assays above

CCCC1CCC(=O)CC1
active: [11] 27.6 µM
not listed: [3] | [5] | [12]
inactive: all other assays above

CCCCOCCOCCOCCO
not listed: [18] | [19]
inactive: all other assays above

COc1cc(OC)c2ccc(=O)oc2c1
not listed: [19]
inactive: all other assays above

CCCCCCCCCOS(=O)(=O)O
active: [12] 24 µM
not listed: [13] | [19]
inactive: all other assays above

CCCCCCCCCCCCOCCOS(=O)(=O)O
active: [11] 14.2 µM
not listed: [19]
inactive: all other assays above

COC(=O)c1cccc(C(=O)OC)c1
not listed: [18] | [19]
inactive: all other assays above
